# From PubChem BioAssay (EPA / NIEHS)
# Several values for one entry are separate records, joined by “and”; a condition that tells them apart may be missing. Identical values can stand only once. More than one record can exist for a structure, and the calls need not agree. Activity calls are given as the source filed them. The calls were made as follows: active = hit-call score of the fitted dose curve at least 0.9, where 1 is the maximum; inactive = score below 0.9.
# Legend:
# [1] = ATG_ISRE_CIS: Attagene CIS-FACTORIAL HepG2 Assay for human Interferon Regulatory Factor 1 (IRF1) binding to an Interferon-Stimulated Response Element (ISRE) (AID 2282948); conditions: HepG2 ISRE cis-reporter (Attagene), mRNA transcription readout; actives raise or lower the signal
# Procedure, shortened: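 Endogenous transcription factor activity read as reporter transcript abundance via RT-PCR and capillary electrophoresis. HepG2 cells transiently transfected, 24 h chemical exposure. Gain or loss fitted against DMSO baseline.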
# [2] = ATG_M_32_CIS: Attagene CIS-FACTORIAL HepG2 Assay for M32 Transcription Factor (Internal Marker) (AID 2282949); conditions: HepG2 Attagene cis-factorial M32 reporter, mRNA; actives raise or lower the signal;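 also: background control marker of the multiplexed CIS panel rather than a real target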
# Procedure, shortened: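 Transient MRTU transfection of HepG2; 24 h compound treatment; TriZol RNA, oligo(dT) RT, reporter PCR, 6-FAM primer extension, HpaI cut, CE. Gain/loss of signal vs DMSO.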
# [3] = ATG_M_06_CIS: Attagene CIS-FACTORIAL HepG2 Assay for M06 Transcription Factor (Internal Marker) (AID 2282950); conditions: HepG2 Attagene CIS-FACTORIAL M06 internal marker reporter; actives raise or lower the signal
# Procedure, shortened: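 Terse: HepG2, transient MRTU transfection (FuGene 6), 24 h dosing; total RNA, oligo(dT) RT, PCR, FAM label, HpaI cut, capillary electrophoresis; bidirectional fit vs DMSO baseline; background-control endpoint.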
# [4] = target: Hypoxia-inducible factor 1-alpha (Homo sapiens) (UniProt Q16665); assay: ATG_HIF1a_CIS: Attagene CIS-FACTORIAL HepG2 Assay for human Hypoxia Inducible Factor 1 (HIF1A) (AID 2282951); conditions: HepG2 Attagene cis-factorial HIF1a reporter transcription; actives raise or lower the signal
# Chain of Hypoxia-inducible factor 1-alpha (Homo sapiens) (Q16665 whole entry, looked up): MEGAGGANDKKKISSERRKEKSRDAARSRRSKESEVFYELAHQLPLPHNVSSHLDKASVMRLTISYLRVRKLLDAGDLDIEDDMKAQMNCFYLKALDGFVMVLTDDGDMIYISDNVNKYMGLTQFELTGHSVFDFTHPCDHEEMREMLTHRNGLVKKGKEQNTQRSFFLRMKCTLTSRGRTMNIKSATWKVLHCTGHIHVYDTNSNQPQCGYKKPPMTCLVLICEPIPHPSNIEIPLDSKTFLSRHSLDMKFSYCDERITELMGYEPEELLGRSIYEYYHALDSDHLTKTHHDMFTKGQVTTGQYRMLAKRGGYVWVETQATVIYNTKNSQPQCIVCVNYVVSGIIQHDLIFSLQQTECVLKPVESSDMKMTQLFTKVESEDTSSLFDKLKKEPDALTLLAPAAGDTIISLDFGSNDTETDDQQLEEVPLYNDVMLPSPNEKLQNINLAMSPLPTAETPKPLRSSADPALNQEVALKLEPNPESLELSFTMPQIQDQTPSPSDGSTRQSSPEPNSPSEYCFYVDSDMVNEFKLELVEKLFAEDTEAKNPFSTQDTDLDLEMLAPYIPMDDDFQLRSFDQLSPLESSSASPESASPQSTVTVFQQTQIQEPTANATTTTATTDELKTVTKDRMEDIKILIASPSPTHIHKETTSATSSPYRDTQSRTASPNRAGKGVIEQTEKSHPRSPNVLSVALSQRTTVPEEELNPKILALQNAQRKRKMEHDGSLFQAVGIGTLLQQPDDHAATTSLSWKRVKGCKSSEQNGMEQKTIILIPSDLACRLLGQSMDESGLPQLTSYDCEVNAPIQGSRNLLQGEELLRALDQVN
# Procedure, shortened: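 Measures endogenous transcription-factor activity through cis-regulated reporter mRNA in HepG2. Cells dosed 24 h; transcripts quantified by RT-PCR with 6-FAM-labelled products separated by capillary electrophoresis; DMSO serves as negative control.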
# [5] = target: Hepatocyte nuclear factor 6 (Homo sapiens) (UniProt Q9UBC0); assay: ATG_HNF6_CIS: Attagene CIS-FACTORIAL HepG2 Assay for human Hepatocyte Nuclear Factor 6 (HNF6) (AID 2282952); conditions: HepG2 Attagene cis-factorial HNF6 reporter transcription; actives raise or lower the signal
# Chain of Hepatocyte nuclear factor 6 (Homo sapiens) (Q9UBC0 whole entry, looked up, the tested form may be a part): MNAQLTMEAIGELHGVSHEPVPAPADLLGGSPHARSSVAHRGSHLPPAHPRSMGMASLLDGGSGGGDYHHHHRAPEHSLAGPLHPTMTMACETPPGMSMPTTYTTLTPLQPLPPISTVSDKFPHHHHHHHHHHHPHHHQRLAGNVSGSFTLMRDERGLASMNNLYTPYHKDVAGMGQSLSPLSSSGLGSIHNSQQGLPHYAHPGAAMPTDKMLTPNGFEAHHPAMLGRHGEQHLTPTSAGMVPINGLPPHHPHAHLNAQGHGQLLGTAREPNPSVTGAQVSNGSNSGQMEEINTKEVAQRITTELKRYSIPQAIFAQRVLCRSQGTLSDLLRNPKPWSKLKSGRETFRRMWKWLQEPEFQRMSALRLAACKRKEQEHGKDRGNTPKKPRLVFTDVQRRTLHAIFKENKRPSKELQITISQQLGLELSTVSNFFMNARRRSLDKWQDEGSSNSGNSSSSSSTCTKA
# Procedure, shortened: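 First, HepG2 cells were transfected with the multiplexed cis reporter library and dosed with chemical for 24 h. Next, RNA was reverse-transcribed, PCR-amplified and fluorescently labelled. Finally, HpaI-digested fragments were read by capillary electrophoresis.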
# [6] = target: Heat shock factor protein 1 (Homo sapiens) (UniProt Q00613); assay: ATG_HSE_CIS: Attagene CIS-FACTORIAL HepG2 Assay for human Heat Shock Transcription Factor 1 (HSE) (AID 2282953); conditions: HepG2 HSE cis-reporter, Attagene RNA transcription; actives raise or lower the signal
# Chain of Heat shock factor protein 1 (Homo sapiens) (Q00613 whole entry, looked up, the tested form may be a part): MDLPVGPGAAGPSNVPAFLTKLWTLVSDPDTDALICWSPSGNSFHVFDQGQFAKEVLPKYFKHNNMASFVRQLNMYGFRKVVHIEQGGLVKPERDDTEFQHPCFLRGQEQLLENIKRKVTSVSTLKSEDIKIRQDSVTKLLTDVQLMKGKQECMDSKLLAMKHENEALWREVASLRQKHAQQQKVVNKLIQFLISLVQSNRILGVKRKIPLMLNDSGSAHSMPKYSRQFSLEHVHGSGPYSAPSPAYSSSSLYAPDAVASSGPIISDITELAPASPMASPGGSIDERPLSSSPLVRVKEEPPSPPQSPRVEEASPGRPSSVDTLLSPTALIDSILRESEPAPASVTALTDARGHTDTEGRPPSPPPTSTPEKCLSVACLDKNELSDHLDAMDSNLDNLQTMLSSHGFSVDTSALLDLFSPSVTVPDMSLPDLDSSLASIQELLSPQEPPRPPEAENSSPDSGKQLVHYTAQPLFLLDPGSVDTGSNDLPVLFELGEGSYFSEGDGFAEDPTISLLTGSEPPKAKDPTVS
# Procedure, shortened: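 Read-out: fluorescence of reporter-specific RT-PCR fragments separated by capillary electrophoresis. HepG2 carrying transfected cis-element reporter units; 24 h dosing; activity fitted in both directions relative to DMSO baseline.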
# [7] = ATG_MRE_CIS: Attagene CIS-FACTORIAL HepG2 Assay for human Metal Responsive Element (MRE) (AID 2282954); conditions: HepG2 MRE cis-reporter transcription, Attagene multiplex; actives raise or lower the signal
# Procedure, shortened: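 Readout: capillary electrophoresis of 6-FAM-labelled, HpaI-digested RT-PCR reporter products. System: HepG2 cells carrying transient multiplexed cis reporters, dosed 24 h. Analysis: bidirectional fit, DMSO baseline.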
# [8] = ATG_PBREM_CIS: Attagene CIS-FACTORIAL HepG2 Assay for human Phenobarbital-responsive Enhancer Module (PBREM) (AID 2282955); conditions: HepG2 PBREM cis-reporter, Attagene multiplexed transcription; actives raise or lower the signal
# Procedure, shortened: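 Fluorescence of labelled reporter cDNA fragments, resolved by capillary electrophoresis, gives mRNA induction in transfected HepG2 cells treated for 24 h; DMSO serves as negative control and baseline.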
# [9] = target: Paired box protein Pax-6 (Homo sapiens) (UniProt P26367); assay: ATG_Pax6_CIS: Attagene CIS-FACTORIAL HepG2 Assay for human Paired Box 6 (PAX6) (AID 2282956); conditions: HepG2 CIS-FACTORIAL PAX6 reporter transcription, RNA readout; actives raise or lower the signal
# Chain of Paired box protein Pax-6 (Homo sapiens) (P26367 whole entry, looked up): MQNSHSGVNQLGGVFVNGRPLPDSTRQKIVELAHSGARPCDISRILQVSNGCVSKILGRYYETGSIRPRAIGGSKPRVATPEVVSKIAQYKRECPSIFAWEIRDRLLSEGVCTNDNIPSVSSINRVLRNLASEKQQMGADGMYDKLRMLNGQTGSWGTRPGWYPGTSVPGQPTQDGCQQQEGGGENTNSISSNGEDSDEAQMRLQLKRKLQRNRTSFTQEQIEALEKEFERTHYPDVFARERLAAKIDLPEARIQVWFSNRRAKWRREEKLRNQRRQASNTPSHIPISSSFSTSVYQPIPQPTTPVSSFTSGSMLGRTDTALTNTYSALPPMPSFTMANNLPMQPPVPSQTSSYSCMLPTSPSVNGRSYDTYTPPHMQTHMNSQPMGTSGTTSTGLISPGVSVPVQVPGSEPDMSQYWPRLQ
# Procedure, shortened: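 Read-out is reporter transcript level, measured by RT-PCR with fluorescent primer extension and capillary electrophoresis after 24 h dosing of transfected HepG2 cells. Activity in either direction fitted relative to DMSO control.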
# [10] = ATG_PXRE_CIS: Attagene CIS-FACTORIAL HepG2 Assay for human Pregnane X Receptor Element (PXRE) (AID 2282957); conditions: HepG2 Attagene CIS-FACTORIAL PXRE reporter, mRNA; actives raise or lower the signal
# Procedure, shortened: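 After a 24 h chemical incubation, total RNA from transfected HepG2 cells was reverse-transcribed and reporter cDNA amplified, FAM-labeled, HpaI-digested and sized by capillary electrophoresis. DMSO served as baseline for bidirectional curve fitting.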
# [11] = ATG_PPRE_CIS: Attagene CIS-FACTORIAL HepG2 Assay for human Peroxisome Proliferator-activated Response Element (PPRE) (AID 2282958); conditions: HepG2 PPRE cis-element reporter, Attagene transcription factor profiling; actives raise or lower the signal
# Procedure, shortened: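 Cells are first transfected transiently with the multiplexed reporter library, then dosed for 24 h. Total RNA is reverse-transcribed, amplified, fluorescently end-labeled and HpaI-cut before capillary electrophoresis; activity is fitted bidirectionally against DMSO controls.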
# [12] = ATG_RORE_CIS: Attagene CIS-FACTORIAL HepG2 Assay for human RAR-related Orphan Receptor Element (RORE) (AID 2282959); conditions: HepG2 Attagene cis-factorial RORE reporter, mRNA; actives raise or lower the signal
# Procedure, shortened: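 Cells were HepG2 carrying transfected cis-regulated reporter constructs, dosed for 24 hours. Total RNA was reverse-transcribed and reporter cDNA amplified, fluorescently labeled and sized by capillary electrophoresis. Activity was fitted bidirectionally relative to DMSO.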
# [13] = ATG_Sox_CIS: Attagene CIS-FACTORIAL HepG2 Assay for human SRY-box transcription factor (SOX) (AID 2282960); conditions: HepG2 Attagene cis-factorial SOX reporter, mRNA; actives raise or lower the signal
# Procedure, shortened: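 Transient MRTU transfection of HepG2; 24 h compound incubation; TriZol RNA, oligo(dT) RT, PCR, 6-FAM primer extension, HpaI cut, CE. Bidirectional fit, DMSO = baseline.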
# [14] = target: Transcription factor Sp1 (Homo sapiens) (UniProt P08047); assay: ATG_Sp1_CIS: Attagene CIS-FACTORIAL HepG2 Assay for human Specificity Protein 1 (Sp1) (AID 2282961); conditions: HepG2 Sp1 cis-reporter transcription, actives raise or lower the signal
# Chain of Transcription factor Sp1 (Homo sapiens) (P08047 whole entry, looked up): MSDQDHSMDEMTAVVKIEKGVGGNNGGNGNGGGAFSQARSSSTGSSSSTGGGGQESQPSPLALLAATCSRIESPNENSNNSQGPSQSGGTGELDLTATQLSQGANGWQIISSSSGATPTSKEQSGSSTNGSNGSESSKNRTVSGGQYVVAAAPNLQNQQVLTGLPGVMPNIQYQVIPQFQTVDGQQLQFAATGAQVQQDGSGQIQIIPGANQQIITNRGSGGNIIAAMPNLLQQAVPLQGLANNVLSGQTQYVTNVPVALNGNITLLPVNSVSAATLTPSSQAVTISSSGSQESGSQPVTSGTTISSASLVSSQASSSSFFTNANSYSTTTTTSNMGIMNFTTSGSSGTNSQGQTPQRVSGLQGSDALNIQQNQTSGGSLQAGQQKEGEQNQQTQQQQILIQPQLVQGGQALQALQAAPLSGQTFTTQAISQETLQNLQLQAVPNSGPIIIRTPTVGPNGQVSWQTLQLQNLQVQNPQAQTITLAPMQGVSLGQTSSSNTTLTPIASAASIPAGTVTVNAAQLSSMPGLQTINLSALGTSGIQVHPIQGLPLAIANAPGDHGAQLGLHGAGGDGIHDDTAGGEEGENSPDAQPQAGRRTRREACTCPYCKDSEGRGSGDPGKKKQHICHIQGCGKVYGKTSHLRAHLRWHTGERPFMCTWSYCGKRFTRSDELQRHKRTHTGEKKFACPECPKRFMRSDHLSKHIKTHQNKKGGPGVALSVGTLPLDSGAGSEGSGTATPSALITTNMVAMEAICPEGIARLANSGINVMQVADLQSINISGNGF
# Procedure, shortened: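 Endogenous Sp1 activity was gauged in human liver HepG2 cells bearing transfected reporter units under a cis-regulating promoter. After 24 h dosing, reporter mRNA was quantified by RT-PCR with capillary electrophoresis, and activity fitted bidirectionally versus DMSO.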
# [15] = ATG_SREBP_CIS: Attagene CIS-FACTORIAL HepG2 Assay for human Sterol Regulatory Element Binding (SREBP) (AID 2282962); conditions: HepG2 Attagene cis-factorial SREBP reporter, mRNA; actives raise or lower the signal
# Procedure, shortened: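 Endogenous SREBP activity read as cis-element-driven reporter transcript in transiently transfected HepG2, 24 h post-dosing; quantified via RT-PCR plus capillary electrophoresis of fluorescent fragments. Gain or loss of signal fitted relative to DMSO baseline.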
# [16] = target: Signal transducer and activator of transcription 3 (Homo sapiens) (UniProt P40763); assay: ATG_STAT3_CIS: Attagene CIS-FACTORIAL HepG2 Assay for human Signal Transducer and Activator of Transcription 3 (STAT3) (AID 2282963); conditions: HepG2, Attagene cis-factorial STAT3 reporter transcription; actives raise or lower the signal
# Chain of Signal transducer and activator of transcription 3 (Homo sapiens) (P40763 whole entry, looked up): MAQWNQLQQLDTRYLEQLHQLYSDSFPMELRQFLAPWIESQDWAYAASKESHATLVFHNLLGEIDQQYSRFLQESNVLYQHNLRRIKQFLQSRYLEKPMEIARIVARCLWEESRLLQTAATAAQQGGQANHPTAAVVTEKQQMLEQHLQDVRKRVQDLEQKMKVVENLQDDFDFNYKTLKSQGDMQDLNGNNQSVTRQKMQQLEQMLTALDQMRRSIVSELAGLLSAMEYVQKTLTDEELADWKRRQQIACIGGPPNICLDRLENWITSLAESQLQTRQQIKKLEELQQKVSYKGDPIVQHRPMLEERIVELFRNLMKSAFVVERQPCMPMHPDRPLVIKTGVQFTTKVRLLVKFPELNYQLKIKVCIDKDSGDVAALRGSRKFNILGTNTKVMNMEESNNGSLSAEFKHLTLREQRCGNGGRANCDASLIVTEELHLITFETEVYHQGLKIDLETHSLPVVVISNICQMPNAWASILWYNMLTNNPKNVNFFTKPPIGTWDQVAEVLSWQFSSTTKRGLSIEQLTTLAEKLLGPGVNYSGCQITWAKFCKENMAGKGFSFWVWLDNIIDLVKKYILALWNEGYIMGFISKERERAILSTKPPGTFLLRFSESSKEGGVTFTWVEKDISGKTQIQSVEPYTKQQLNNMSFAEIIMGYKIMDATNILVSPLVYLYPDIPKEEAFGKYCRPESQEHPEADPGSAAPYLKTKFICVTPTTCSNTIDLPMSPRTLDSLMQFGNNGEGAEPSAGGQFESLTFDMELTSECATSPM
# Procedure, shortened: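 Uses human liver HepG2 transiently carrying cis-regulated reporter transcription units. Following 24 h dosing, reporter mRNA induction was detected by RT-PCR and capillary electrophoresis, analysed bidirectionally versus DMSO.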
# [17] = ATG_TA_CIS: Attagene CIS-FACTORIAL HepG2 Assay for human TA Basal Promoter (AID 2282964); conditions: HepG2 Attagene CIS-factorial TA basal promoter reporter; actives raise or lower the signal
# Procedure, shortened: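 Transfected HepG2, 24 h compound exposure; RNA → RT-PCR → FAM primer extension → HpaI cut → CE fluorescence. Gain/loss-of-signal fitted against DMSO negative control. Background-control readout.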
# [18] = ATG_TCF_b_cat_CIS: Attagene CIS-FACTORIAL HepG2 Assay for human T-Cell-Factor with beta-catenin (TCF/b-cat) (AID 2282965); conditions: HepG2 TCF/beta-catenin cis-reporter transcription, actives raise or lower the signal
# Procedure, shortened: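 In this cis-format system, transfected HepG2 cells report endogenous transcription factor activity. Readout after 24 h exposure is reporter transcript abundance from RT-PCR and capillary electrophoresis, analysed for gain or loss of signal versus DMSO.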
# [19] = ATG_TAL_CIS: Attagene CIS-FACTORIAL HepG2 Assay for human TAL Basal Promoter (AID 2282966); conditions: HepG2 Attagene cis-factorial TAL promoter reporter; actives raise or lower the signal;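 also: background control endpoint measuring basal TAL promoter reporter mRNA not a specific factor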
# Procedure, shortened: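 Basal-promoter background-control endpoint from a multiplexed HepG2 reporter panel. Cells were exposed 24 h, then reporter mRNA was read by RT-PCR/CE fluorescence and fitted in both directions relative to DMSO.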
compound,measurement,setting,value
CCOP(=S)(OCC)Oc1ccc(S(C)=O)cc1 (centres undefined),outcome,[1],inactive
same,outcome,[2],inactive
same,outcome,[3],inactive
same,outcome,[4],inactive
same,outcome,[5],inactive
same,outcome,[6],inactive
same,outcome,[7],inactive
same,outcome,[8],inactive
same,outcome,[9],inactive
same,AC50,[10],15.9 µM (active)
same,outcome,[11],inactive
same,outcome,[12],inactive
same,outcome,[13],inactive
same,outcome,[14],inactive
same,outcome,[15],inactive
same,outcome,[16],inactive
same,outcome,[17],inactive
same,outcome,[18],inactive
same,outcome,[19],inactive
CC1(C)CCC(Cc2ccc(Cl)cc2)C1(O)Cn1cncn1 (centres undefined),outcome,[1],inactive
same,outcome,[2],inactive
same,outcome,[3],inactive
same,outcome,[4],inactive
same,outcome,[6],inactive
same,outcome,[7],inactive
same,AC50,[8],24.2 µM (active)
same,outcome,[9],inactive
same,AC50,[10],2.43 µM (active)
same,outcome,[11],inactive
same,outcome,[12],inactive
same,outcome,[13],inactive
same,outcome,[14],inactive
same,AC50,[15],9.3 µM (active)
same,outcome,[16],inactive
same,outcome,[17],inactive
same,outcome,[18],inactive
same,outcome,[19],inactive
CC(C)c1cccc(C(C)C)c1O,outcome,[1],inactive
same,outcome,[2],inactive
same,outcome,[3],inactive
same,outcome,[5],inactive
same,outcome,[6],inactive
same,outcome,[7],inactive
same,outcome,[8],inactive
same,outcome,[9],inactive
same,AC50,[10],3.76 µM (active)
same,outcome,[11],inactive
same,outcome,[12],inactive
same,outcome,[13],inactive
same,outcome,[14],inactive
same,outcome,[15],inactive
same,outcome,[16],inactive
same,outcome,[17],inactive
same,outcome,[18],inactive
same,outcome,[19],inactive
Oc1cccc2cccnc12,outcome,[1],inactive
same,outcome,[2],inactive
same,outcome,[3],inactive
same,outcome,[5],inactive
same,outcome,[6],inactive
same,AC50,[7],148 µM (active)
same,outcome,[7],inactive
same,outcome,[8],inactive
same,outcome,[9],inactive
same,AC50,[10],27.5 µM (active) and 95.5 µM (active)
same,outcome,[11],inactive
same,outcome,[12],inactive
same,outcome,[13],inactive
same,outcome,[14],inactive
same,outcome,[15],inactive
same,outcome,[16],inactive
same,outcome,[17],inactive
same,outcome,[18],inactive
same,outcome,[19],inactive
c1ccc(N=NNc2ccccc2)cc1,outcome,[1],inactive
same,outcome,[2],inactive
same,outcome,[3],inactive
same,outcome,[4],inactive
same,AC50,[6],151 µM (active)
same,AC50,[7],100 µM (active)
same,outcome,[8],inactive
same,AC50,[9],125 µM (active)
same,AC50,[10],25.8 µM (active)
same,AC50,[11],21.7 µM (active)
same,outcome,[12],inactive
same,AC50,[13],145 µM (active)
same,AC50,[14],153 µM (active)
same,AC50,[15],136 µM (active)
same,outcome,[16],inactive
same,outcome,[17],inactive
same,outcome,[18],inactive
COP(=O)(OC)O/C(=C\Cl)c1cc(Cl)c(Cl)cc1Cl,AC50,[1],47 µM (active)
same,outcome,[2],inactive
same,outcome,[3],inactive
same,AC50,[4],100 µM (active)
same,outcome,[5],inactive
same,AC50,[6],153 µM (active)
same,AC50,[7],100 µM (active)
same,AC50,[9],35.2 µM (active)
same,AC50,[10],1.4 µM (active)
same,AC50,[11],154 µM (active)
same,outcome,[12],inactive
same,AC50,[13],44.3 µM (active)
same,outcome,[14],inactive
same,AC50,[15],26.9 µM (active)
same,outcome,[16],inactive
same,AC50,[17],73.4 µM (active)
same,AC50,[18],34.9 µM (active)
same,AC50,[19],100 µM (active)
CN(C)P(=O)(N(C)C)N(C)C,outcome,[1],inactive
same,outcome,[2],inactive
same,outcome,[3],inactive
same,outcome,[4],inactive
same,outcome,[6],inactive
same,outcome,[7],inactive
same,outcome,[9],inactive
same,outcome,[10],inactive
same,outcome,[11],inactive
same,outcome,[12],inactive
same,outcome,[13],inactive
same,outcome,[14],inactive
same,outcome,[15],inactive
same,outcome,[16],inactive
same,outcome,[17],inactive
same,outcome,[18],inactive
same,outcome,[19],inactive
Cc1cc(Cl)ccc1O[C@H](C)C(=O)O,outcome,[1],inactive
same,outcome,[2],inactive
same,outcome,[3],inactive
same,outcome,[4],inactive
same,outcome,[6],inactive
same,outcome,[7],inactive
same,outcome,[8],inactive
same,outcome,[9],inactive
same,outcome,[10],inactive
same,AC50,[11],28.7 µM (active)
same,outcome,[12],inactive
same,outcome,[13],inactive
same,outcome,[14],inactive
same,outcome,[15],inactive
same,AC50,[16],100 µM (active)
same,outcome,[17],inactive
same,outcome,[18],inactive
same,outcome,[19],inactive
